# Experimental data: PubChem BioAssay (Tox21)
# Unmarked numbers belong to inactive results. Inconclusive results are not listed. Entries that show only a call come without a potency. Calls of active or inactive are those of the source. Unless noted, calls come from the whole dose curve; as a rule, active = well fitted curve in the direction sought with a large enough effect in the repeat runs; inconclusive = weak or mixed curves; inactive = no such curve, though single readings can be large; an effect the other way counts as inactive or inconclusive.
# Experiments:
# [1] = qHTS assay to identify small molecule agonists of H2AX - cell viability counter screen (AID 1224847; calls by dose curve; note: nearly all actives have a fitted effect of over 30% in size; note: potency is the fitted concentration of half-maximal effect)
# How it was run: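 We seed wild-type CHO-K1 cells overnight, treat them for 3 hr at 37C with compounds in 15-concentration series, and quantify remaining viability by CellTiter-Glo luminescence.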
# [2] = qHTS assay to identify small molecule antagonists of the estrogen related receptor (ERR) signaling pathway from Tox21 library (AID 1224848); note: nearly all actives have a fitted effect of over 50% in size; note: potency is the fitted concentration of half-maximal effect
# How it was run: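 Luciferase luminescence (ONE-Glo, 30 min room temperature) was the read-out. Cells of the NTP-supplied ERR line, 2,000 per well, were given 6 h at 37 C before compound addition in DMSO and 18 h exposure at 37 C.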
# [3] = qHTS assay to identify small molecule agonists of the estrogen related receptor (ERR) signaling pathway from Tox21 library (AID 1224849; calls by dose curve; note: nearly all actives have a fitted effect of over 15% in size); conditions: ERR reporter cell line, ONE-Glo luciferase, 18 h; at 92.4 µM (top of the series) unless noted
# How it was run: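 Reporter cells (ERR, NTP source) treated with Tox21 10K compounds 18 h, 37 C. Readout: ONE-Glo luminescence, 30 min RT.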
# [4] = qHTS RealTime-Glo MT Cell Viability Assay in HepG2 cells - 24 hour (AID 1224867); note: nearly all actives have a fitted effect of over 50% in size; note: potency is the fitted concentration of half-maximal effect
# How it was run: (§1)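 HepG2 suspension premixed with RealTime-Glo reagents is plated at 600 cells per well and left 5 h at 37 C/5% CO2. Compounds in DMSO then go in, and bioluminescence reflecting viable cell number is recorded over 40 h.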
# [5] = qHTS RealTime-Glo MT Cell Viability Assay in HEK293 cells - 32 hour (AID 1224868); note: nearly all actives have a fitted effect of over 50% in size; note: potency is the fitted concentration of half-maximal effect
# How it was run: (§2)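 Reads taken at 0, 8, 16, 24, 32 and 40 h from the same wells. HEK293 cells (600/well) carried RealTime-Glo reagents from seeding, with compound added after a 5 h settle at 37 C.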
# [6] = A CellTox Green Cytotoxicity Assay to monitor cytotoxicity in HEK293 cells - 0 hour (AID 1224869); note: nearly all actives have a fitted effect of over 50% in size
# How it was run: (§3)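 Homogeneous no-lysis format: HEK293 cell suspension mixed with CellTox Green reagent, seeded, incubated 5 h at 37 C/5% CO2, then dosed by pintool with compound in DMSO.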
# [7] = qHTS RealTime-Glo MT Cell Viability Assay in HepG2 cells - 40 hour (AID 1224870); note: nearly all actives have a fitted effect of over 50% in size; note: potency is the fitted concentration of half-maximal effect
# How it was run: (§4)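 Real-time viability: cells seeded at 600 per well together with NanoLuc and cell-permeant prosubstrate, compounds added after 5 h incubation. Luminescence tracked at 0, 8, 16, 24, 32 and 40 h of exposure.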
# [8] = A CellTox Green Cytotoxicity Assay to monitor cytotoxicity in HEK293 cells - 40 hour (AID 1224871); note: nearly all actives have a fitted effect of over 45% in size
# How it was run: as §3
# [9] = qHTS RealTime-Glo MT Cell Viability Assay in HEK293 cells - 16 hour (AID 1224872); note: nearly all actives have a fitted effect of over 50% in size; note: potency is the fitted concentration of half-maximal effect
# How it was run: as §2
# [10] = qHTS RealTime-Glo MT Cell Viability Assay in HepG2 cells - 8 hour (AID 1224873); note: nearly all actives have a fitted effect of over 55% in size; note: potency is the fitted concentration of half-maximal effect
# How it was run: as §4
# [11] = qHTS RealTime-Glo MT Cell Viability Assay in HEK293 cells - 40 hour (AID 1224874); conditions: RealTime-Glo luminescence; max response: stronger effect = lower value; note: nearly all actives have a fitted effect of over 50% in size; note: potency is the fitted concentration of half-maximal effect
# How it was run: (§5)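 Measured as luminescence from the same continuously cultured HEK293 wells at successive time points (0, 8, 16, 24, 32, 40 h) after compound addition. Reagent present from seeding; dosing at 5 h; incubation 37 C.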
# [12] = A CellTox Green Cytotoxicity Assay to monitor cytotoxicity in HEK293 cells - 24 hour (AID 1224875); note: nearly all actives have a fitted effect of over 45% in size; note: potency is the fitted concentration of half-maximal effect
# How it was run: as §3
# [13] = A CellTox Green Cytotoxicity Assay to monitor cytotoxicity in HepG2 cells - 16 hour (AID 1224876); note: nearly all actives have a fitted effect of over 45% in size; note: potency is the fitted concentration of half-maximal effect
# How it was run: (§6)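 Fluorescent DNA-binding dye, 600 HepG2 cells/well, 5 h preincubation then compound in DMSO; same plates read at 0–40 h, 37 C.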
# [14] = qHTS RealTime-Glo MT Cell Viability Assay in HepG2 cells - 32 hour (AID 1224877); note: nearly all actives have a fitted effect of over 55% in size; note: potency is the fitted concentration of half-maximal effect
# How it was run: as §1
# [15] = A CellTox Green Cytotoxicity Assay to monitor cytotoxicity in HepG2 cells - 24 hour (AID 1224878); note: nearly all actives have a fitted effect of over 45% in size; note: potency is the fitted concentration of half-maximal effect
# How it was run: as §6
# [16] = A CellTox Green Cytotoxicity Assay to monitor cytotoxicity in HepG2 cells - 40 hour (AID 1224879); note: nearly all actives have a fitted effect of over 40% in size; note: potency is the fitted concentration of half-maximal effect
# How it was run: as §6
# [17] = qHTS RealTime-Glo MT Cell Viability Assay in HEK293 cells - 0 hour (AID 1224880); note: nearly all actives have a fitted effect of over 45% in size; note: potency is the fitted concentration of half-maximal effect
# How it was run: as §5
# [18] = A CellTox Green Cytotoxicity Assay to monitor cytotoxicity in HEK293 cells - 32 hour (AID 1224881); note: nearly all actives have a fitted effect of over 40% in size
# How it was run: as §3
# [19] = A CellTox Green Cytotoxicity Assay to monitor cytotoxicity in HepG2 cells - 0 hour (AID 1224882); note: nearly all actives have a fitted effect of over 35% in size
# How it was run: as §6
# [20] = A CellTox Green Cytotoxicity Assay to monitor cytotoxicity in HepG2 cells - 32 hour (AID 1224883); note: nearly all actives have a fitted effect of over 50% in size; note: potency is the fitted concentration of half-maximal effect
# How it was run: as §6
smiles,measurement,setting,value
COC(=O)c1ccc([N+](=O)[O-])cc1,Potency,[1],inactive
same,Potency,[2],inactive
same,"activity change, positive = activation",[3],1.35%
same,Potency,[4],inactive
same,Potency,[5],inactive
same,Potency,[6],inactive
same,Potency,[7],inactive
same,Potency,[8],inactive
same,Potency,[9],inactive
same,Potency,[10],inactive
same,max response,[11],-4.75%
same,Potency,[12],inactive
same,Potency,[13],inactive
same,Potency,[14],inactive
same,Potency,[15],inactive
same,Potency,[16],inactive
same,Potency,[17],inactive
same,Potency,[18],inactive
same,Potency,[19],inactive
same,Potency,[20],inactive
CC1(C)[C@H]2CC[C@]1(C)C(=O)C2,Potency,[1],inactive
same,Potency,[2],inactive
same,"activity change, positive = activation",[3],6.28%
same,Potency,[4],inactive
same,Potency,[5],inactive
same,Potency,[6],inactive
same,Potency,[7],inactive
same,Potency,[8],inactive
same,Potency,[10],inactive
same,max response,[11],16%
same,Potency,[12],inactive
same,Potency,[13],inactive
same,Potency,[14],inactive
same,Potency,[16],inactive
same,Potency,[17],inactive
same,Potency,[18],inactive
same,Potency,[19],inactive
same,Potency,[20],inactive
CC(C)C(=O)C(C)C,Potency,[1],inactive
same,Potency,[2],inactive
same,"activity change, positive = activation",[3],1.37%
same,Potency,[4],inactive
same,Potency,[5],inactive
same,Potency,[6],inactive
same,Potency,[7],inactive
same,Potency,[8],inactive
same,Potency,[9],inactive
same,Potency,[10],inactive
same,max response,[11],8.37%
same,Potency,[12],inactive
same,Potency,[13],inactive
same,Potency,[14],inactive
same,Potency,[15],inactive
same,Potency,[16],inactive
same,Potency,[17],inactive
same,Potency,[20],inactive
[Cl][Sc]([Cl])[Cl],Potency,[1],inactive
same,Potency,[2],inactive
same,"activity change, positive = activation",[3],0.963%
same,Potency,[4],inactive
same,Potency,[5],inactive
same,Potency,[6],inactive
same,Potency,[7],inactive
same,Potency,[8],inactive
same,Potency,[9],inactive
same,Potency,[10],inactive
same,max response,[11],-3.01%
same,Potency,[12],inactive
same,Potency,[13],inactive
same,Potency,[14],inactive
same,Potency,[16],inactive
same,Potency,[17],inactive
same,Potency,[18],inactive
same,Potency,[19],inactive
same,Potency,[20],inactive
CCCC(C)C=O (stereo not drawn),Potency,[1],inactive
same,Potency,[2],inactive
same,"activity change, positive = activation",[3],4.95%
same,Potency,[4],inactive
same,Potency,[5],inactive
same,Potency,[6],inactive
same,Potency,[7],inactive
same,Potency,[8],inactive
same,Potency,[10],inactive
same,max response,[11],0.0424%
same,Potency,[12],inactive
same,Potency,[13],inactive
same,Potency,[14],inactive
same,Potency,[15],inactive
same,Potency,[16],inactive
same,Potency,[17],inactive
same,Potency,[18],inactive
same,Potency,[19],inactive
same,Potency,[20],inactive
Nc1ccc(F)c([N+](=O)[O-])c1,Potency,[1],inactive
same,Potency,[2],34.4 µM (active)
same,"activity change, positive = activation",[3],-30.4%
same,Potency,[4],inactive
same,Potency,[5],inactive
same,Potency,[6],inactive
same,Potency,[7],inactive
same,Potency,[8],inactive
same,Potency,[9],inactive
same,Potency,[10],inactive
same,max response,[11],4.61%
same,Potency,[12],inactive
same,Potency,[13],inactive
same,Potency,[14],inactive
same,Potency,[16],inactive
same,Potency,[17],inactive
same,Potency,[18],inactive
same,Potency,[20],inactive
NC(=O)c1ccccc1Cl,Potency,[1],inactive
same,Potency,[2],inactive
same,"activity change, positive = activation",[3],3.13%
same,Potency,[4],inactive
same,Potency,[5],inactive
same,Potency,[6],inactive
same,Potency,[7],inactive
same,Potency,[9],inactive
same,Potency,[10],inactive
same,max response,[11],-1.02%
same,Potency,[12],inactive
same,Potency,[13],inactive
same,Potency,[16],inactive
same,Potency,[17],inactive
same,Potency,[18],inactive
same,Potency,[19],inactive
same,Potency,[20],inactive
Cc1ccc(S(=O)(=O)C(I)I)cc1,Potency,[1],22.5 µM (active)
same,Potency,[2],61.1 µM (active)
same,"activity change, positive = activation",[3],-77.2%
same,Potency,[4],11 µM (active)
same,Potency,[5],12.3 µM (active)
same,Potency,[6],inactive
same,Potency,[7],12.3 µM (active)
same,Potency,[9],15.5 µM (active)
same,Potency,[10],12.3 µM (active)
same,Potency,[11],8.71 µM (active)
same,Potency,[12],34.7 µM (active)
same,Potency,[13],54.9 µM (active)
same,Potency,[14],11 µM (active)
same,Potency,[15],49 µM (active)
same,Potency,[16],24.5 µM (active)
same,Potency,[17],0.616 µM (active)
same,Potency,[20],43.6 µM (active)
S=C1NC=NC2N=CNC12 (stereo not drawn),Potency,[1],3.19 µM (active)
same,Potency,[2],19.3 µM (active)
same,"activity change, positive = activation",[3],-55.5%
same,Potency,[4],inactive
same,Potency,[5],21.9 µM (active)
same,Potency,[6],inactive
same,Potency,[7],inactive
same,Potency,[8],inactive
same,Potency,[10],inactive
same,Potency,[11],17.4 µM (active)
same,Potency,[12],inactive
same,Potency,[13],inactive
same,Potency,[14],inactive
same,Potency,[16],inactive
same,Potency,[17],inactive
same,Potency,[19],inactive
same,Potency,[20],inactive
Cc1cccc2c1ccc1ccccc12,Potency,[1],inactive
same,Potency,[2],24.3 µM (active)
same,"activity change, positive = activation",[3],-38.7%
same,Potency,[4],inactive
same,Potency,[6],inactive
same,Potency,[7],inactive
same,Potency,[8],inactive
same,Potency,[9],inactive
same,Potency,[10],inactive
same,max response,[11],-16.2%
same,Potency,[12],inactive
same,Potency,[13],inactive
same,Potency,[14],inactive
same,Potency,[16],inactive
same,Potency,[17],inactive
same,Potency,[18],inactive
same,Potency,[19],inactive
same,Potency,[20],inactive
c1ccc(C[P+](c2ccccc2)(c2ccccc2)c2ccccc2)cc1,Potency,[1],101 µM (active)
same,Potency,[2],1.72 µM (active)
same,"activity change, positive = activation",[3],-56.8%
same,Potency,[4],inactive
same,Potency,[5],1.55 µM (active)
same,Potency,[6],inactive
same,Potency,[7],inactive
same,Potency,[10],inactive
same,Potency,[11],1.38 µM (active)
same,Potency,[12],inactive
same,Potency,[13],inactive
same,Potency,[14],inactive
same,Potency,[16],19.5 µM (active)
same,Potency,[17],inactive
same,Potency,[19],inactive
same,Potency,[20],21.9 µM (active)
CC/C=C(\C)C=O,Potency,[1],inactive
same,Potency,[2],inactive
same,"activity change, positive = activation",[3],5.99%
same,Potency,[4],inactive
same,Potency,[6],inactive
same,Potency,[7],inactive
same,Potency,[8],inactive
same,Potency,[9],inactive
same,Potency,[10],inactive
same,max response,[11],4.52%
same,Potency,[12],inactive
same,Potency,[13],inactive
same,Potency,[16],inactive
same,Potency,[17],inactive
same,Potency,[19],inactive
same,Potency,[20],inactive
